Legend:
Experiment in all cases: PBM; 200 nM protein, PBS
Conditions in all cases: dsDNA, one strand shown
HESX1 [1] = molecular target: HESX1 (Homo sapiens, UniProt Q9UBX0 95-180, R165K)
HESX1 [2] = molecular target: HESX1 (Homo sapiens, UniProt Q9UBX0 95-180)
ALX1 [3] = molecular target: ALX1 (Homo sapiens, UniProt Q15699 118-204, L144V)
ALX1 [4] = molecular target: ALX1 (Homo sapiens, UniProt Q15699 118-204, L144R)
HESX1 [5] = molecular target: HESX1 (Homo sapiens, UniProt Q9UBX0 95-180, R109Q)
HESX1 (Homo sapiens, UniProt Q9UBX0 95-180, R109Q), sequence (Q9UBX0 95-180 R109Q): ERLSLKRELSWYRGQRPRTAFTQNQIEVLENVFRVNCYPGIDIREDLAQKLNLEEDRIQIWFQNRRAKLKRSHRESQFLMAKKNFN

HESX1 [6] = molecular target: HESX1 (Homo sapiens, UniProt Q9UBX0 95-180, P111T)
HESX1 (Homo sapiens, UniProt Q9UBX0 95-180, P111T), sequence (Q9UBX0 95-180 P111T): as the sequence (Q9UBX0 95-180 R109Q) above, with Q15R, P17T counted along it

HESX1 [7] = molecular target: HESX1 (Homo sapiens, UniProt Q9UBX0 95-180, F115L)
HESX1 (Homo sapiens, UniProt Q9UBX0 95-180, F115L), sequence (Q9UBX0 95-180 F115L): as the sequence (Q9UBX0 95-180 R109Q) above, with Q15R, F21L counted along it

ALX1 [8] = molecular target: ALX1 (Homo sapiens, UniProt Q15699 118-204)
ALX1 (Homo sapiens, UniProt Q15699 118-204), sequence (Q15699 118-204): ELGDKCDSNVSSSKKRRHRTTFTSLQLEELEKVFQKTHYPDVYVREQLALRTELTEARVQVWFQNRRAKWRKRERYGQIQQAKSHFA

SHOX [9] = molecular target: SHOX (Homo sapiens, UniProt O15266 103-189)
SHOX (Homo sapiens, UniProt O15266 103-189), sequence (O15266 103-189): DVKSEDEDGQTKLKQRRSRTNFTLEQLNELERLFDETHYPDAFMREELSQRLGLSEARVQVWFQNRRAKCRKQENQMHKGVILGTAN

ALX4 = ALX4 (Homo sapiens, UniProt Q9H161 200-286, Q225E)
ALX4, sequence (Q9H161 200-286 Q225E): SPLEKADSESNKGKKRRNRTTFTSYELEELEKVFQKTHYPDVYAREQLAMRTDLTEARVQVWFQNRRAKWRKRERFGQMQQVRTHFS

MSX2 = MSX2 (Homo sapiens, UniProt P35548 130-214, R199I)
MSX2, sequence (P35548 130-214 R199I): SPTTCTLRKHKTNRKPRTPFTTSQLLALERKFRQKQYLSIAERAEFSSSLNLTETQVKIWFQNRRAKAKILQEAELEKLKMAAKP

ALX3 [10] = molecular target: ALX3 (Homo sapiens, UniProt O95076 139-225, N203Q)
ALX3 (Homo sapiens, UniProt O95076 139-225, N203Q), sequence (O95076 139-225 N203Q): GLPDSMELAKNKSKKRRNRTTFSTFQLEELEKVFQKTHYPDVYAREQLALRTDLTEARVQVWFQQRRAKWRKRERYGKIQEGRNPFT

SHOX [11] = molecular target: SHOX (Homo sapiens, UniProt O15266 103-189, R173C)
SHOX (Homo sapiens, UniProt O15266 103-189, R173C), sequence (O15266 103-189 R173C): as the sequence (O15266 103-189) above, with R71C counted along it

ALX3 [12] = molecular target: ALX3 (Homo sapiens, UniProt O95076 139-225)
ALX3 (Homo sapiens, UniProt O95076 139-225), sequence (O95076 139-225): as the sequence (O95076 139-225 N203Q) above, with Q65N counted along it

PROP1 [13] = molecular target: PROP1 (Homo sapiens, UniProt O75360 56-141)
PROP1 (Homo sapiens, UniProt O75360 56-141), sequence (O75360 56-141): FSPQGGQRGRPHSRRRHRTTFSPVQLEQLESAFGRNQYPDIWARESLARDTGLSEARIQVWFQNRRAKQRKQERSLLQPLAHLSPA

PROP1 [14] = molecular target: PROP1 (Homo sapiens, UniProt O75360 56-141, R99H)
PROP1 (Homo sapiens, UniProt O75360 56-141, R99H), sequence (O75360 56-141 R99H): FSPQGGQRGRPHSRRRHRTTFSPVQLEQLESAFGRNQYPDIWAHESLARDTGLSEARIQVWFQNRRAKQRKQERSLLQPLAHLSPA

ALX3 [15] = molecular target: ALX3 (Homo sapiens, UniProt O95076 139-225, L168Q)
ALX3 (Homo sapiens, UniProt O95076 139-225, L168Q), sequence (O95076 139-225 L168Q): as the sequence (O95076 139-225 N203Q) above, with L30Q, Q65N counted along it

ALX3 [16] = molecular target: ALX3 (Homo sapiens, UniProt O95076 139-225, L168V)
ALX3 (Homo sapiens, UniProt O95076 139-225, L168V), sequence (O95076 139-225 L168V): as the sequence (O95076 139-225 N203Q) above, with L30V, Q65N counted along it

PROP1 [17] = molecular target: PROP1 (Homo sapiens, UniProt O75360 56-141, F88S)
PROP1 (Homo sapiens, UniProt O75360 56-141, F88S), sequence (O75360 56-141 F88S): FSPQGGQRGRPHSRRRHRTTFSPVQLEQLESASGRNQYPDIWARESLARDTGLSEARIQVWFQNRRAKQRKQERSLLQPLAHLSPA

ALX3 [18] = molecular target: ALX3 (Homo sapiens, UniProt O95076 139-225, N203S)
ALX3 (Homo sapiens, UniProt O95076 139-225, N203S), sequence (O95076 139-225 N203S): as the sequence (O95076 139-225 N203Q) above, with Q65S counted along it

HESX1 (Homo sapiens, UniProt Q9UBX0 95-180), sequence (Q9UBX0 95-180): as the sequence (Q9UBX0 95-180 R109Q) above, with Q15R counted along it
HESX1 (Homo sapiens, UniProt Q9UBX0 95-180, R165K), sequence (Q9UBX0 95-180 R165K): as the sequence (Q9UBX0 95-180 R109Q) above, with Q15R, R71K counted along it
ALX1 (Homo sapiens, UniProt Q15699 118-204, L144R), sequence (Q15699 118-204 L144R): as the sequence (Q15699 118-204) above, with L27R counted along it
ALX1 (Homo sapiens, UniProt Q15699 118-204, L144V), sequence (Q15699 118-204 L144V): as the sequence (Q15699 118-204) above, with L27V counted along it

| Sequence | binding signal (HESX1 [1]) | binding signal (HESX1 [2]) | binding signal (ALX1 [3]) | binding signal (ALX1 [4]) | binding signal (HESX1 [5]) | binding signal (HESX1 [6]) | binding signal (HESX1 [7]) | binding signal (ALX1 [8]) | binding signal (SHOX [9]) | binding signal (ALX4) | binding signal (MSX2) | binding signal (ALX3 [10]) | binding signal (SHOX [11]) | binding signal (ALX3 [12]) | binding signal (PROP1 [13]) | binding signal (PROP1 [14]) | binding signal (ALX3 [15]) | binding signal (ALX3 [16]) | binding signal (PROP1 [17]) | binding signal (ALX3 [18]) |
| --- | --- | --- | --- | --- | --- | --- | --- | --- | --- | --- | --- | --- | --- | --- | --- | --- | --- | --- | --- | --- |
| GGCAGGCC | 6.38 upbm affinity estimate (log intensity, higher = more binding, comparable within an allelic series) | 6.43 upbm affinity estimate (log intensity, higher = more binding, comparable within an allelic series) | 6.33 upbm affinity estimate (log intensity, higher = more binding, comparable within an allelic series) | 6.11 upbm affinity estimate (log intensity, higher = more binding, comparable within an allelic series) | 6.29 upbm affinity estimate (log intensity, higher = more binding, comparable within an allelic series) | 6.43 upbm affinity estimate (log intensity, higher = more binding, comparable within an allelic series) | 6.33 upbm affinity estimate (log intensity, higher = more binding, comparable within an allelic series) | 6.33 upbm affinity estimate (log intensity, higher = more binding, comparable within an allelic series) | – | – | – | – | – | – | – | – | – | – | – | – |
| CAATTACC | 12.7 upbm affinity estimate (log intensity, higher = more binding, comparable within an allelic series) | 12.6 upbm affinity estimate (log intensity, higher = more binding, comparable within an allelic series) | 11.6 upbm affinity estimate (log intensity, higher = more binding, comparable within an allelic series) | 11.3 upbm affinity estimate (log intensity, higher = more binding, comparable within an allelic series) | 8.97 upbm affinity estimate (log intensity, higher = more binding, comparable within an allelic series) | 10.9 upbm affinity estimate (log intensity, higher = more binding, comparable within an allelic series) | 7.62 upbm affinity estimate (log intensity, higher = more binding, comparable within an allelic series) | 12.4 upbm affinity estimate (log intensity, higher = more binding, comparable within an allelic series) | 11.8 upbm affinity estimate (log intensity, higher = more binding, comparable within an allelic series) | 12.9 upbm affinity estimate (log intensity, higher = more binding, comparable within an allelic series) | 12.7 upbm affinity estimate (log intensity, higher = more binding, comparable within an allelic series) | 8.27 upbm affinity estimate (log intensity, higher = more binding, comparable within an allelic series) | 9.24 upbm affinity estimate (log intensity, higher = more binding, comparable within an allelic series) | 12.4 upbm affinity estimate (log intensity, higher = more binding, comparable within an allelic series) | 11.3 upbm affinity estimate (log intensity, higher = more binding, comparable within an allelic series) | 11.5 upbm affinity estimate (log intensity, higher = more binding, comparable within an allelic series) | 10.3 upbm affinity estimate (log intensity, higher = more binding, comparable within an allelic series) | 9.72 upbm affinity estimate (log intensity, higher = more binding, comparable within an allelic series) | 7.4 upbm affinity estimate (log intensity, higher = more binding, comparable within an allelic series) | 8.36 upbm affinity estimate (log intensity, higher = more binding, comparable within an allelic series) |
| CAATTAGC | 13.2 upbm affinity estimate (log intensity, higher = more binding, comparable within an allelic series) | 13.3 upbm affinity estimate (log intensity, higher = more binding, comparable within an allelic series) | 11.9 upbm affinity estimate (log intensity, higher = more binding, comparable within an allelic series) | 11.5 upbm affinity estimate (log intensity, higher = more binding, comparable within an allelic series) | 9.79 upbm affinity estimate (log intensity, higher = more binding, comparable within an allelic series) | 11.7 upbm affinity estimate (log intensity, higher = more binding, comparable within an allelic series) | 7.74 upbm affinity estimate (log intensity, higher = more binding, comparable within an allelic series) | 12.8 upbm affinity estimate (log intensity, higher = more binding, comparable within an allelic series) | 12.7 upbm affinity estimate (log intensity, higher = more binding, comparable within an allelic series) | 13.5 upbm affinity estimate (log intensity, higher = more binding, comparable within an allelic series) | 13.1 upbm affinity estimate (log intensity, higher = more binding, comparable within an allelic series) | 8.26 upbm affinity estimate (log intensity, higher = more binding, comparable within an allelic series) | 9.99 upbm affinity estimate (log intensity, higher = more binding, comparable within an allelic series) | 12.6 upbm affinity estimate (log intensity, higher = more binding, comparable within an allelic series) | 11.8 upbm affinity estimate (log intensity, higher = more binding, comparable within an allelic series) | 11.9 upbm affinity estimate (log intensity, higher = more binding, comparable within an allelic series) | 10.7 upbm affinity estimate (log intensity, higher = more binding, comparable within an allelic series) | 10.1 upbm affinity estimate (log intensity, higher = more binding, comparable within an allelic series) | 7.57 upbm affinity estimate (log intensity, higher = more binding, comparable within an allelic series) | 8.45 upbm affinity estimate (log intensity, higher = more binding, comparable within an allelic series) |
| AACAATTA | 12 upbm affinity estimate (log intensity, higher = more binding, comparable within an allelic series) | 12.2 upbm affinity estimate (log intensity, higher = more binding, comparable within an allelic series) | – | – | 8.73 upbm affinity estimate (log intensity, higher = more binding, comparable within an allelic series) | 10.6 upbm affinity estimate (log intensity, higher = more binding, comparable within an allelic series) | 7.66 upbm affinity estimate (log intensity, higher = more binding, comparable within an allelic series) | – | 11.5 upbm affinity estimate (log intensity, higher = more binding, comparable within an allelic series) | 12.8 upbm affinity estimate (log intensity, higher = more binding, comparable within an allelic series) | 12.8 upbm affinity estimate (log intensity, higher = more binding, comparable within an allelic series) | 8.48 upbm affinity estimate (log intensity, higher = more binding, comparable within an allelic series) | 9.19 upbm affinity estimate (log intensity, higher = more binding, comparable within an allelic series) | 12.2 upbm affinity estimate (log intensity, higher = more binding, comparable within an allelic series) | 11.1 upbm affinity estimate (log intensity, higher = more binding, comparable within an allelic series) | 11.2 upbm affinity estimate (log intensity, higher = more binding, comparable within an allelic series) | 10.3 upbm affinity estimate (log intensity, higher = more binding, comparable within an allelic series) | 9.75 upbm affinity estimate (log intensity, higher = more binding, comparable within an allelic series) | 7.78 upbm affinity estimate (log intensity, higher = more binding, comparable within an allelic series) | 8.6 upbm affinity estimate (log intensity, higher = more binding, comparable within an allelic series) |

Reference: paper PMC11006913
